About 3,300 (8.5%) of roughly 39,000 compounds were called active. This is one part of a sample in which actives are shown more often than they occur.
tested on: HepG2; assay: cytotoxicity call (relative viability < 0.9); details: 10 µM

Which cytotoxicity call does the source give for `CC(C)NC(=O)Nc1cccc2c1O[C@H](CN(C)C(=O)Nc1ccc3c(c1)OCO3)[C@H](C)CN([C@H](C)CO)C2=O` here?
Its cytotoxicity call is “inactive”.

How did the cytotoxicity call turn out when `C[C@@H]1CN([C@@H](C)CO)C(=O)c2cc(NC(=O)Nc3ccc(F)cc3)ccc2O[C@@H](C)CCCCO[C@@H]1CN(C)Cc1ccc(C(F)(F)F)cc1` was run?
The cytotoxicity call was “inactive”.

With `O=c1cccn[nH]1` as the compound, how does the cytotoxicity call read?
Its cytotoxicity call is “inactive”.

For `C[C@@H]1CN([C@H](C)CO)S(=O)(=O)c2ccc(C#CC3CC3)cc2O[C@H]1CN(C)Cc1cccc(F)c1`, which cytotoxicity call is on record?
The cytotoxicity call was “inactive”.

For `C[C@@H]1CCCCO[C@H](CN(C)Cc2ccccc2)[C@H](C)CN([C@H](C)CO)C(=O)c2cc(NC(=O)Nc3cccc4ccccc34)ccc2O1`, which cytotoxicity call is on record?
Its cytotoxicity call is “active”.

For `CC(C)NC(=O)Nc1ccc2c(c1)CC(=O)N([C@H](C)CO)C[C@@H](C)[C@@H](CN(C)S(=O)(=O)c1ccc(Cl)cc1)O2`, which cytotoxicity call is on record?
The cytotoxicity call was “inactive”.

How did the cytotoxicity call turn out when `Cc1noc(C)c1S(=O)(=O)Nc1cccc2c1O[C@@H](CN(C)S(C)(=O)=O)[C@@H](C)CN([C@H](C)CO)C2=O` was run?
The cytotoxicity call was “inactive”.

With `COc1ccc(NC(=O)Nc2ccc3c(c2)C(=O)N([C@H](C)CO)C[C@@H](C)[C@H](CN(C)Cc2ccccc2)OCCCC[C@H](C)O3)cc1` as the compound, how does the cytotoxicity call read?
The cytotoxicity call was “active”.

With `Cn1c(CC#N)n[nH]c1=S` as the compound, how does the cytotoxicity call read?
The cytotoxicity call was “inactive”.

With `Cc1ccc(S(=O)(=O)Nc2ccc3c(c2)C(=O)N([C@H](C)CO)C[C@@H](C)[C@H](CN(C)C(=O)NC(C)C)O3)cc1` as the compound, how does the cytotoxicity call read?
Its cytotoxicity call is “inactive”.

Which cytotoxicity call does the source give for `C[C@@H]1CN([C@H](C)CO)C(=O)Cc2cc(NC(=O)CCN3CCOCC3)ccc2O[C@@H]1CN(C)Cc1ccc(C(=O)O)cc1` here?
Its cytotoxicity call is “inactive”.

`COc1ccc2c3c([nH]c2c1)[C@@H](CO)N(C[C@]13CCN(CC1)CC1CCCCC1)C(=O)Nc1cccc(c1)F` was tested. Which cytotoxicity call did it give?
The cytotoxicity call was “active”.

For `CC(C)C(C)C=CC(C)C1CCC2C3=CC=C4CC(O)CCC4(C)C3CCC21C` (stereo not drawn), which cytotoxicity call is on record?
The cytotoxicity call was “inactive”.

With `Cc1cc(C(=O)Nc2cccc3c2O[C@@H](CN(C)Cc2ccncc2)[C@H](C)CN([C@H](C)CO)C3=O)n(C)n1` as the compound, how does the cytotoxicity call read?
The cytotoxicity call was “inactive”.

`C[C@@H]1CN([C@H](C)CO)C(=O)Cc2cc(NC(=O)Cc3cn(C)c4ccccc34)ccc2O[C@H]1CN(C)Cc1ccc(-c2ccccc2)cc1` was tested. Which cytotoxicity call did it give?
Its cytotoxicity call is “active”.

For `C[C@@H]1CN([C@@H](C)CO)C(=O)c2cc(NC(=O)Cc3ccccc3)ccc2O[C@@H]1CN(C)S(C)(=O)=O`, which cytotoxicity call is on record?
The cytotoxicity call was “inactive”.

Which cytotoxicity call does the source give for `O=C(C[C@H]1CC[C@@H]2[C@H](COC[C@H](O)CN2S(=O)(=O)c2cccc(F)c2)O1)NCc1ccncn1` here?
The cytotoxicity call was “inactive”.

How did the cytotoxicity call turn out when `Cc1noc(C)c1NC(=O)N(C)C[C@H]1Oc2ccc(NC(=O)NC(C)C)cc2CC(=O)N([C@@H](C)CO)C[C@H]1C` was run?
The cytotoxicity call was “inactive”.

`Cc1noc(C)c1NC(=O)Nc1ccc2c(c1)CC(=O)N([C@@H](C)CO)C[C@H](C)[C@H](CN(C)C(=O)Nc1cccc3ccccc13)O2` was tested. Which cytotoxicity call did it give?
The cytotoxicity call was “inactive”.

For `COC(=O)N/N=C/c1ccc([N+](=O)[O-])o1`, which cytotoxicity call is on record?
The cytotoxicity call was “inactive”.

For `CCOC(=O)CN(C#N)c1nc(C)cc(C)n1`, which cytotoxicity call is on record?
The cytotoxicity call was “inactive”.

How did the cytotoxicity call turn out when `COc1ccc(CN(C)C[C@H]2OCCCC[C@@H](C)Oc3ccc(NC(=O)Nc4cccc5ccccc45)cc3C(=O)N([C@@H](C)CO)C[C@@H]2C)cc1` was run?
Its cytotoxicity call is “inactive”.

`COc1ccc(CN(C)C[C@@H]2OCCCC[C@H](C)Oc3ccc(NS(=O)(=O)c4ccc(OC)cc4)cc3C(=O)N([C@@H](C)CO)C[C@@H]2C)cc1` was tested. Which cytotoxicity call did it give?
The cytotoxicity call was “active”.

With `C[C@@H]1CN([C@@H](C)CO)C(=O)c2cc(C3=CCCC3)cnc2O[C@@H]1CN(C)C(=O)Nc1ccc(C(F)(F)F)cc1` as the compound, how does the cytotoxicity call read?
The cytotoxicity call was “inactive”.

With `COCOC[C@H](C)N1C[C@@H](C)[C@H](CN(C)S(=O)(=O)c2ccc(F)cc2)OCCCC[C@H](C)Oc2ccc(NC(=O)Nc3ccccc3)cc2C1=O` as the compound, how does the cytotoxicity call read?
The cytotoxicity call was “inactive”.

For `O=C(Nc1ccc(C(=O)Nc2ccc(C(=O)Nc3ccc(S(=O)(=O)O)c4cc(S(=O)(=O)O)cc(S(=O)(=O)O)c34)cc2)cc1)Nc1ccc(C(=O)Nc2ccc(C(=O)Nc3ccc(S(=O)(=O)O)c4cc(S(=O)(=O)O)cc(S(=O)(=O)O)c34)cc2)cc1`, which cytotoxicity call is on record?
Its cytotoxicity call is “inactive”.

Which cytotoxicity call does the source give for `CCS(=O)(=O)N1C[C@]2(CCN(CC2)C(=O)c2cccnc2)c2c(n(c3cc(ccc23)OC)C)[C@H]1CO` here?
The cytotoxicity call was “inactive”.

`Cc1cccn2c(CN)cnc12` was tested. Which cytotoxicity call did it give?
The cytotoxicity call was “inactive”.

For `Cc1ccc(S(=O)(=O)Nc2ccc3c(c2)C(=O)N([C@H](C)CO)C[C@H](C)[C@@H](CN(C)S(=O)(=O)c2ccc(Cl)cc2)OCCCC[C@H](C)O3)cc1`, which cytotoxicity call is on record?
Its cytotoxicity call is “active”.

For `CN1CCC(=C2c3ccccc3CC(=O)c3sccc32)CC1.O=C(O)C=CC(=O)O`, which cytotoxicity call is on record?
The cytotoxicity call was “inactive”.

With `O=C(C[C@@H]1CC[C@H](NS(=O)(=O)c2ccccc2)[C@@H](CO)O1)NCc1ccncn1` as the compound, how does the cytotoxicity call read?
Its cytotoxicity call is “inactive”.

`Cc1noc(C)c1NC(=O)N(C)C[C@@H]1Oc2c(NS(=O)(=O)c3ccccc3)cccc2C(=O)N([C@@H](C)CO)C[C@H]1C` was tested. Which cytotoxicity call did it give?
The cytotoxicity call was “inactive”.

With `C[C@H]1CCCCO[C@H](CN(C)C(=O)Nc2cccc3ccccc23)[C@@H](C)CN([C@@H](C)CO)C(=O)c2cc(NC(=O)Cc3ccccc3)ccc2O1` as the compound, how does the cytotoxicity call read?
The cytotoxicity call was “inactive”.

For `C[C@H]1CN([C@@H](C)CO)C(=O)c2cccc(NS(=O)(=O)c3ccc(F)cc3)c2O[C@H]1CN(C)S(=O)(=O)c1ccc(F)cc1`, which cytotoxicity call is on record?
The cytotoxicity call was “inactive”.

With `CC(=O)C1CCC2C3CC=C4CC(O)CCC4(C)C3CCC12C` (stereo not drawn) as the compound, how does the cytotoxicity call read?
The cytotoxicity call was “inactive”.

How did the cytotoxicity call turn out when `C[C@H](CO)N1C[C@H](C)[C@H](CN(C)C(=O)Cc2ccccn2)Oc2cc(C#Cc3ccccc3)ccc2S1(=O)=O` was run?
Its cytotoxicity call is “inactive”.

With `C[C@@H]1CN([C@H](C)CO)C(=O)Cc2cc(NC(=O)Nc3ccccc3)ccc2O[C@H]1CN(C)Cc1ccc(Cl)c(Cl)c1` as the compound, how does the cytotoxicity call read?
Its cytotoxicity call is “active”.

How did the cytotoxicity call turn out when `C[C@H](CO)N1C[C@H](C)[C@@H](CN(C)S(=O)(=O)c2cccs2)OCCCC[C@H](C)Oc2ccc(NS(=O)(=O)c3ccc(Cl)cc3)cc2C1=O` was run?
Its cytotoxicity call is “active”.

Which cytotoxicity call does the source give for `C[C@H](CO)N1C[C@H](C)[C@@H](CN(C)Cc2ccc(-c3ccccc3)cc2)Oc2ccc(NC(=O)Nc3cccc4ccccc34)cc2C1=O` here?
The cytotoxicity call was “inactive”.

Source: the antibiotic and cytotoxicity screens of Wong et al. (2023)
